# Where two headings read alike, the source gives them in different places.
# Columns and labels:
# IKBKE = details: read-out: apparent Kd, n = 1
# NUAK1 = details: read-out: apparent Kd, n = 1
# [1] = compound concentrations:100 nM and 1000 nM (sheet 'Lestaurtinib' of Supplementary Table 1),run:Lestaurtinib_02364_R2,Plate:MR002
# [2] = compound concentrations:100 nM and 1000 nM (sheet 'Lestaurtinib' of Supplementary Table 1),run:Lestaurtinib_02364_R3,Plate:MR002
# [3] = compound concentrations:100 nM and 1000 nM (sheet 'Lestaurtinib' of Supplementary Table 1),run:Lestaurtinib_02367_R1,Plate:MR003
# [4] = compound concentrations:100 nM and 1000 nM (sheet 'Lestaurtinib' of Supplementary Table 1),run:Lestaurtinib_02381_R1,Plate:MR004
# [5] = compound concentrations:100 nM and 1000 nM (sheet 'Lestaurtinib' of Supplementary Table 1),run:Lestaurtinib_02437_R1,Plate:MR007
# [6] = compound concentrations:100 nM and 1000 nM (sheet 'Lestaurtinib' of Supplementary Table 1),run:Lestaurtinib_02437_R2,Plate:MR007
# [7] = compound concentrations:100 nM and 1000 nM (sheet 'Lestaurtinib' of Supplementary Table 1),run:Lestaurtinib_02438_R1,Plate:MR008
# [8] = compound concentrations:100 nM and 1000 nM (sheet 'Lestaurtinib' of Supplementary Table 1),run:Lestaurtinib_02438_R2,Plate:MR008
# [9] = compound concentrations:100 nM and 1000 nM (sheet 'Lestaurtinib' of Supplementary Table 1),run:Lestaurtinib_02443_R2,Plate:MR009
# [10] = compound concentrations:100 nM and 1000 nM (sheet 'Lestaurtinib' of Supplementary Table 1),run:Lestaurtinib_02482_R1,Plate:MR011
# [11] = compound concentrations:100 nM and 1000 nM (sheet 'Lestaurtinib' of Supplementary Table 1),run:Lestaurtinib_02482_R3,Plate:MR011
# [12] = compound concentrations:100 nM and 1000 nM (sheet 'Lestaurtinib' of Supplementary Table 1),run:Lestaurtinib_02487_R2,Plate:MR012
substance,measurement,setting,value
Lestaurtinib,potency estimated from few doses,"IKBKE; compound concentrations:100 nM and 1000 nM (sheet 'Lestaurtinib' of Supplementary Table 1),run:Lestaurtinib_02364_R1,Plate:MR002",769 nM
same,potency estimated from few doses,IKBKE; [1],896 nM
same,potency estimated from few doses,IKBKE; [2],647 nM
same,potency estimated from few doses,IKBKE; [3],711 nM
same,potency estimated from few doses,"IKBKE; compound concentrations:100 nM and 1000 nM (sheet 'Lestaurtinib' of Supplementary Table 1),run:Lestaurtinib_02367_R2,Plate:MR003",972 nM
same,potency estimated from few doses,IKBKE; [4],695 nM
same,potency estimated from few doses,"IKBKE; compound concentrations:100 nM and 1000 nM (sheet 'Lestaurtinib' of Supplementary Table 1),run:Lestaurtinib_02381_R2,Plate:MR004",551 nM
same,potency estimated from few doses,"IKBKE; compound concentrations:100 nM and 1000 nM (sheet 'Lestaurtinib' of Supplementary Table 1),run:Lestaurtinib_02381_R3,Plate:MR004",713 nM
same,potency estimated from few doses,"IKBKE; compound concentrations:100 nM and 1000 nM (sheet 'Lestaurtinib' of Supplementary Table 1),run:Lestaurtinib_02407_R3,Plate:MR005",883 nM
same,potency estimated from few doses,"IKBKE; compound concentrations:100 nM and 1000 nM (sheet 'Lestaurtinib' of Supplementary Table 1),run:Lestaurtinib_02422_R3,Plate:MR006",976 nM
same,potency estimated from few doses,IKBKE; [5],554 nM
same,potency estimated from few doses,IKBKE; [6],807 nM
same,potency estimated from few doses,"IKBKE; compound concentrations:100 nM and 1000 nM (sheet 'Lestaurtinib' of Supplementary Table 1),run:Lestaurtinib_02437_R3,Plate:MR007",71.2 nM
same,potency estimated from few doses,IKBKE; [7],861 nM
same,potency estimated from few doses,IKBKE; [8],834 nM
same,potency estimated from few doses,"IKBKE; compound concentrations:100 nM and 1000 nM (sheet 'Lestaurtinib' of Supplementary Table 1),run:Lestaurtinib_02443_R1,Plate:MR009",745 nM
same,potency estimated from few doses,IKBKE; [9],713 nM
same,potency estimated from few doses,IKBKE; [10],1130 nM
same,potency estimated from few doses,IKBKE; [11],627 nM
same,potency estimated from few doses,IKBKE; [12],1150 nM
same,potency estimated from few doses,"IKBKE; compound concentrations:100 nM and 1000 nM (sheet 'Lestaurtinib' of Supplementary Table 1),run:Lestaurtinib_02487_R3,Plate:MR012",756 nM
same,potency estimated from few doses,"IKBKE; compound concentrations:100 nM and 1000 nM (sheet 'Lestaurtinib' of Supplementary Table 1),run:Lestaurtinib_02496_R1,Plate:MR013",710 nM
same,potency estimated from few doses,"IKBKE; compound concentrations:100 nM and 1000 nM (sheet 'Lestaurtinib' of Supplementary Table 1),run:Lestaurtinib_02496_R2,Plate:MR013",695 nM
same,potency estimated from few doses,"IKBKE; compound concentrations:100 nM and 1000 nM (sheet 'Lestaurtinib' of Supplementary Table 1),run:Lestaurtinib_02566_R1,Plate:MR014",877 nM
same,potency estimated from few doses,"IKBKE; compound concentrations:100 nM and 1000 nM (sheet 'Lestaurtinib' of Supplementary Table 1),run:Lestaurtinib_02572_R1,Plate:MR015",756 nM
same,potency estimated from few doses,"IKBKE; compound concentrations:100 nM and 1000 nM (sheet 'Lestaurtinib' of Supplementary Table 1),run:Lestaurtinib_02572_R2,Plate:MR015",857 nM
same,potency estimated from few doses,"IKBKE; compound concentrations:100 nM and 1000 nM (sheet 'Lestaurtinib' of Supplementary Table 1),run:Lestaurtinib_02572_R3,Plate:MR015",855 nM
same,potency estimated from few doses,"IKBKE; compound concentrations:100 nM and 1000 nM (sheet 'Lestaurtinib' of Supplementary Table 1),run:Lestaurtinib_02577_R1,Plate:MR016",799 nM
same,potency estimated from few doses,"IKBKE; compound concentrations:100 nM and 1000 nM (sheet 'Lestaurtinib' of Supplementary Table 1),run:Lestaurtinib_02577_R2,Plate:MR016",785 nM
same,potency estimated from few doses,"IKBKE; compound concentrations:100 nM and 1000 nM (sheet 'Lestaurtinib' of Supplementary Table 1),run:Lestaurtinib_02577_R3,Plate:MR016",713 nM
same,potency estimated from few doses,"IKBKE; compound concentrations:100 nM and 1000 nM (sheet 'Lestaurtinib' of Supplementary Table 1),run:Lestaurtinib_02584_R2,Plate:MR017",744 nM
same,potency estimated from few doses,"IKBKE; compound concentrations:100 nM and 1000 nM (sheet 'Lestaurtinib' of Supplementary Table 1),run:Lestaurtinib_02584_R3,Plate:MR017",935 nM
same,potency estimated from few doses,"IKBKE; compound concentrations:100 nM and 1000 nM (sheet 'Lestaurtinib' of Supplementary Table 1),run:Lestaurtinib_02601_R3,Plate:MR018",796 nM
same,potency estimated from few doses,"IKBKE; compound concentrations:100 nM and 1000 nM (sheet 'Lestaurtinib' of Supplementary Table 1),run:Lestaurtinib_02606_R1,Plate:MR019",995 nM
same,potency estimated from few doses,"IKBKE; compound concentrations:100 nM and 1000 nM (sheet 'Lestaurtinib' of Supplementary Table 1),run:Lestaurtinib_02624_R2,Plate:MR020",729 nM
same,potency estimated from few doses,"IKBKE; compound concentrations:100 nM and 1000 nM (sheet 'Lestaurtinib' of Supplementary Table 1),run:Lestaurtinib_02624_R3,Plate:MR020",787 nM
same,potency estimated from few doses,"IKBKE; compound concentrations:100 nM and 1000 nM (sheet 'Lestaurtinib' of Supplementary Table 1),run:Lestaurtinib_02724_R1,Plate:MR021",731 nM
same,potency estimated from few doses,"IKBKE; compound concentrations:100 nM and 1000 nM (sheet 'Lestaurtinib' of Supplementary Table 1),run:Lestaurtinib_02724_R2,Plate:MR021",809 nM
same,potency estimated from few doses,"IKBKE; compound concentrations:100 nM and 1000 nM (sheet 'Lestaurtinib' of Supplementary Table 1),run:Lestaurtinib_02724_R3,Plate:MR021",582 nM
same,potency estimated from few doses,"IKBKE; compound concentrations:100 nM and 1000 nM (sheet 'Lestaurtinib' of Supplementary Table 1),run:Lestaurtinib_02741_R1,Plate:MR023",782 nM
same,potency estimated from few doses,"IKBKE; compound concentrations:100 nM and 1000 nM (sheet 'Lestaurtinib' of Supplementary Table 1),run:Lestaurtinib_02741_R2,Plate:MR023",810 nM
same,potency estimated from few doses,"IKBKE; compound concentrations:100 nM and 1000 nM (sheet 'Lestaurtinib' of Supplementary Table 1),run:Lestaurtinib_02741_R3,Plate:MR023",965 nM
same,potency estimated from few doses,"IKBKE; compound concentrations:100 nM and 1000 nM (sheet 'Lestaurtinib' of Supplementary Table 1),run:Lestaurtinib_02748_R1,Plate:MR024",505 nM
same,potency estimated from few doses,"IKBKE; compound concentrations:100 nM and 1000 nM (sheet 'Lestaurtinib' of Supplementary Table 1),run:Lestaurtinib_02748_R3,Plate:MR024",810 nM
same,potency estimated from few doses,"IKBKE; compound concentrations:100 nM and 1000 nM (sheet 'Lestaurtinib' of Supplementary Table 1),run:Lestaurtinib_02752_R1,Plate:MR025",783 nM
same,potency estimated from few doses,"IKBKE; compound concentrations:100 nM and 1000 nM (sheet 'Lestaurtinib' of Supplementary Table 1),run:Lestaurtinib_02752_R2,Plate:MR025",786 nM
same,potency estimated from few doses,"IKBKE; compound concentrations:100 nM and 1000 nM (sheet 'Lestaurtinib' of Supplementary Table 1),run:Lestaurtinib_02752_R3,Plate:MR025",596 nM
same,potency estimated from few doses,"IKBKE; compound concentrations:100 nM and 1000 nM (sheet 'Lestaurtinib' of Supplementary Table 1),run:Lestaurtinib_02765_R1,Plate:MR026",860 nM
same,potency estimated from few doses,"IKBKE; compound concentrations:100 nM and 1000 nM (sheet 'Lestaurtinib' of Supplementary Table 1),run:Lestaurtinib_02765_R3,Plate:MR026",731 nM
same,potency estimated from few doses,"IKBKE; compound concentrations:100 nM and 1000 nM (sheet 'Lestaurtinib' of Supplementary Table 1),run:Lestaurtinib_02768_R1,Plate:MR028",686 nM
same,potency estimated from few doses,"IKBKE; compound concentrations:100 nM and 1000 nM (sheet 'Lestaurtinib' of Supplementary Table 1),run:Lestaurtinib_02768_R2,Plate:MR028",820 nM
same,potency estimated from few doses,"IKBKE; compound concentrations:100 nM and 1000 nM (sheet 'Lestaurtinib' of Supplementary Table 1),run:Lestaurtinib_02768_R3,Plate:MR028",628 nM
same,potency estimated from few doses,"IKBKE; compound concentrations:100 nM and 1000 nM (sheet 'Lestaurtinib' of Supplementary Table 1),run:Lestaurtinib_02795_R1,Plate:MR022",874 nM
same,potency estimated from few doses,"IKBKE; compound concentrations:100 nM and 1000 nM (sheet 'Lestaurtinib' of Supplementary Table 1),run:Lestaurtinib_02795_R3,Plate:MR022",1210 nM
same,potency estimated from few doses,"IKBKE; compound concentrations:100 nM and 1000 nM (sheet 'Lestaurtinib' of Supplementary Table 1),run:Lestaurtinib_02802_R3,Plate:MR029",831 nM
same,potency estimated from few doses,"IKBKE; compound concentrations:100 nM and 1000 nM (sheet 'Lestaurtinib' of Supplementary Table 1),run:Lestaurtinib_02896_R1,Plate:MR030",749 nM
same,potency estimated from few doses,"IKBKE; compound concentrations:100 nM and 1000 nM (sheet 'Lestaurtinib' of Supplementary Table 1),run:Lestaurtinib_02896_R3,Plate:MR030",608 nM
same,potency estimated from few doses,"IKBKE; compound concentrations:100 nM and 1000 nM (sheet 'Lestaurtinib' of Supplementary Table 1),run:Lestaurtinib_03172_R2,Plate:MR031",814 nM
same,potency estimated from few doses,"IKBKE; compound concentrations:100 nM and 1000 nM (sheet 'Lestaurtinib' of Supplementary Table 1),run:Lestaurtinib_03172_R3,Plate:MR031",662 nM
same,potency estimated from few doses,"IKBKE; compound concentrations:100 nM and 1000 nM (sheet 'Lestaurtinib' of Supplementary Table 1),run:Lestaurtinib_03252_R1,Plate:MR032",804 nM
same,potency estimated from few doses,"IKBKE; compound concentrations:100 nM and 1000 nM (sheet 'Lestaurtinib' of Supplementary Table 1),run:Lestaurtinib_03260_R1,Plate:MR033",1210 nM
same,potency estimated from few doses,"IKBKE; compound concentrations:100 nM and 1000 nM (sheet 'Lestaurtinib' of Supplementary Table 1),run:Lestaurtinib_03260_R3,Plate:MR033",943 nM
same,potency estimated from few doses,"NUAK1; compound concentrations:100 nM and 1000 nM (sheet 'Lestaurtinib' of Supplementary Table 1),run:Lestaurtinib_02339_R1,Plate:MR001",94.5 nM
same,potency estimated from few doses,"NUAK1; compound concentrations:100 nM and 1000 nM (sheet 'Lestaurtinib' of Supplementary Table 1),run:Lestaurtinib_02339_R2,Plate:MR001",55.6 nM
same,potency estimated from few doses,NUAK1; [1],62.3 nM
same,potency estimated from few doses,NUAK1; [2],66.1 nM
same,potency estimated from few doses,NUAK1; [3],51.3 nM
same,potency estimated from few doses,"NUAK1; compound concentrations:100 nM and 1000 nM (sheet 'Lestaurtinib' of Supplementary Table 1),run:Lestaurtinib_02367_R3,Plate:MR003",78 nM
same,potency estimated from few doses,NUAK1; [4],85.9 nM
same,potency estimated from few doses,"NUAK1; compound concentrations:100 nM and 1000 nM (sheet 'Lestaurtinib' of Supplementary Table 1),run:Lestaurtinib_02407_R1,Plate:MR005",124 nM
same,potency estimated from few doses,"NUAK1; compound concentrations:100 nM and 1000 nM (sheet 'Lestaurtinib' of Supplementary Table 1),run:Lestaurtinib_02407_R2,Plate:MR005",200 nM
same,potency estimated from few doses,"NUAK1; compound concentrations:100 nM and 1000 nM (sheet 'Lestaurtinib' of Supplementary Table 1),run:Lestaurtinib_02422_R1,Plate:MR006",69.5 nM
same,potency estimated from few doses,NUAK1; [5],89.8 nM
same,potency estimated from few doses,NUAK1; [6],113 nM
same,potency estimated from few doses,NUAK1; [7],94.3 nM
same,potency estimated from few doses,NUAK1; [8],82.5 nM
same,potency estimated from few doses,NUAK1; [9],163 nM
same,potency estimated from few doses,"NUAK1; compound concentrations:100 nM and 1000 nM (sheet 'Lestaurtinib' of Supplementary Table 1),run:Lestaurtinib_02473_R1,Plate:MR010",93 nM
same,potency estimated from few doses,"NUAK1; compound concentrations:100 nM and 1000 nM (sheet 'Lestaurtinib' of Supplementary Table 1),run:Lestaurtinib_02473_R2,Plate:MR010",56.8 nM
same,potency estimated from few doses,NUAK1; [10],115 nM
same,potency estimated from few doses,"NUAK1; compound concentrations:100 nM and 1000 nM (sheet 'Lestaurtinib' of Supplementary Table 1),run:Lestaurtinib_02482_R2,Plate:MR011",74.4 nM
same,potency estimated from few doses,NUAK1; [11],87.3 nM
same,potency estimated from few doses,"NUAK1; compound concentrations:100 nM and 1000 nM (sheet 'Lestaurtinib' of Supplementary Table 1),run:Lestaurtinib_02487_R1,Plate:MR012",60.4 nM
same,potency estimated from few doses,NUAK1; [12],99.7 nM

# — article PMC11062922 (Nature Chemical Biology, 2023)
